Experimental data taken from PubChem BioAssay (NCI).
The panel holds about 83,000 compounds, 20% with a hit somewhere; the sample as a whole holds those more often.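 The endpoint reported here, percent growth, reads 100 for growth as untreated, 0 for no net growth and -100 for all cells dead.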 Active and inactive are the calls of the source. The calls were made as follows: active = growth percent below 10; inactive = the rest.

Tests used:
Assay in all cases: NCI-60 one-dose screen, 48 h (100 = growth as untreated, 0 = no growth, -100 = all killed)
Details in all cases: 10 µM unless noted
[1] = system: SK-MEL-2 melanoma
[2] = system: EKVX NSCLC
[3] = system: SN12C renal
[4] = system: UO-31 renal
[5] = system: TK-10 renal
[6] = system: ACHN renal
[7] = system: CAKI-1 renal
[8] = system: A498 renal
[9] = system: CCRF-CEM leukemia
[10] = system: MOLT-4 leukemia

Measured: growth

Cn1cnc([N+](=O)[O-])c1Sc1nc(N)nc2nc[nH]c12
inactive: [1] 17.8% | [2] 27.9% | [3] 43.6% | [4] 16.9% | [5] 38.5% | [6] 72.7% | [7] 38.4% | [8] 43.6% | [9] 13.5% | [10] 11.3%

CCOC1Oc2ccccc2C(=O)/C1=N/c1nccs1 (stereo not given)
inactive: [1] 73.9% | [2] 89.3% | [3] 76.4% | [4] 89.4% | [5] 98.8% | [6] 84.9% | [7] 77.3% | [8] 115% | [9] 82.4% | [10] 79.8%

COc1cc(NC(=O)NCc2ccco2)ccc1-c1ccc(NC(=O)NCc2ccco2)cc1OC
inactive: [1] 76.3% | [2] 73% | [3] 69.4% | [4] 73.4% | [5] 37.7% | [6] 60.2% | [7] 105% | [8] 65.8% | [9] 61.3% | [10] 62.5%

Cc1cc(C(=O)Nc2ccc3cc(CN4CCOCC4)ccc3n2)c(C)n1-c1ccccc1
active: [9] 8.79% | [10] -17.4%
inactive: [1] 16.6% | [2] 44.9% | [3] 73% | [4] 53.3% | [5] 70.4% | [6] 50.5% | [7] 49.7% | [8] 79.8%

NC(=O)NS(=O)(=O)c1ccc(N2N=C(C(F)(F)F)CC2c2cc(C(F)(F)F)cc(C(F)(F)F)c2)cc1 (stereo not given)
inactive: [1] 11.2% | [2] 58.5% | [3] 83.5% | [4] 49.6% | [5] 85.6% | [6] 80.7% | [7] 78.9% | [8] 70.1% | [9] 37.4% | [10] 43.2%

O=Nc1c2cccnc2n2nnc3ccc(Cl)cc3c12
active: [4] -37.4% | [6] -49.8% | [7] 5.93% | [9] -60.5% | [10] -54.3%
inactive: [1] 57.1% | [2] 77.4% | [3] 56.5% | [5] 16.5% | [8] 88.3%

COc1ccc(/C=C2/SC(=Nc3c(C)nn(-c4ccccc4)c3N)NC2=O)cc1
active: [8] -54.5%
inactive: [1] 39.1% | [2] 69.3% | [3] 67.9% | [4] 32.8% | [5] 71.6% | [6] 46.8% | [7] 23% | [9] 33.2% | [10] 51.6%

O=C(CC1Sc2ccccc2NC1=O)NNc1cccc(Cl)c1Cl (stereo not given)
inactive: [1] 87% | [2] 91.3% | [3] 87.5% | [4] 61.8% | [5] 89.9% | [6] 91.4% | [7] 90.4% | [8] 61.5% | [9] 70.8% | [10] 71.6%

CCOC(CNCc1cc(C)c2[nH]c3ccccc3c2c1C)OCC
inactive: [1] 62.2% | [2] 90% | [3] 69.7% | [4] 45.1% | [5] 77.3% | [6] 88.3% | [7] 71.4% | [8] 39.8% | [9] 77.5% | [10] 62.5%

COc1ccc2cc(-c3nc4ccccc4[nH]3)c(=O)oc2c1
inactive: [1] 22.1% | [2] 77.3% | [3] 92.3% | [4] 94.2% | [5] 119% | [6] 86.2% | [7] 82.2% | [8] 95.6% | [9] 95.3% | [10] 97.7%

Cc1[nH]cnc1/C=C1\SC(N2CCCCC2)=NC1=O
inactive: [1] 98% | [2] 108% | [3] 98.4% | [4] 83% | [5] 109% | [6] 106% | [7] 112% | [8] 83.4% | [9] 99.3% | [10] 100%

c1ccc(-c2oc(-c3ccccc3)c3ccccc23)cc1
inactive: [1] 104% | [2] 92.1% | [3] 104% | [4] 110% | [5] 114% | [6] 104% | [7] 74.7% | [8] 98.9% | [9] 85.5% | [10] 95.7%

CC(=O)Nc1ccc(C(=O)COc2ccc(/C=C3\CCc4ccccc4C3=O)cc2)cc1
inactive: [1] 77.8% | [2] 99.8% | [3] 103% | [4] 33.2% | [5] 112% | [6] 103% | [7] 94.8% | [8] 66.3% | [9] 89.4% | [10] 78.8%

CC(=O)c1ccccc1NC(=O)C(C)(c1ccccc1)c1ccccc1
inactive: [1] 70% | [2] 92.7% | [3] 108% | [4] 81.7% | [5] 110% | [6] 83.7% | [7] 108% | [9] 77.4% | [10] 62%
active: [8] -17.9%

O=C1C=CC(=O)N1c1ccccc1N1C(=O)C=CC1=O
inactive: [1] 98.6% | [2] 115% | [3] 97.5% | [4] 79.4% | [5] 97.3% | [6] 88% | [7] 85.2% | [8] 101% | [10] 99.2%
active: [9] 1.88%

Cc1nn(-c2ccccc2)cc1/C=C1\SC(N2CCCCC2)=NC1=O
inactive: [1] 94% | [2] 94.2% | [3] 93% | [4] 65.1% | [5] 78.5% | [6] 74.7% | [7] 39.8% | [8] 71.3% | [9] 43.6% | [10] 58.6%

CCOC(=O)OCC(=O)[C@@]1(O)CC[C@H]2[C@@H]3CCC4=CC(=O)CC[C@]4(C)[C@H]3[C@@H](O)C[C@@]21C
inactive: [1] 102% | [2] 85.4% | [3] 87.2% | [4] 76.2% | [5] 96.4% | [6] 99.3% | [7] 90.9% | [8] 98.8% | [9] 84.6% | [10] 93.2%

COc1ccc(C(=O)COc2cccc(/C=C3\CSc4ccc(Cl)cc4C3=O)c2)cc1
active: [9] -21.3% | [10] 7.34%
inactive: [1] 46.9% | [2] 77.9% | [3] 90.2% | [4] 13.1% | [5] 118% | [6] 90.3% | [7] 69.6% | [8] 94.4%

CCN(Cc1cccc(S(=O)(=O)[O-])c1)c1ccc(C(=C2C=CC(=[N+](CC)Cc3cccc(S(=O)(=O)O)c3)C=C2)c2ccccc2S(=O)(=O)O)cc1
inactive: [1] 115% | [2] 94.1% | [3] 109% | [4] 85.9% | [5] 93.1% | [6] 104% | [7] 96.7% | [8] 134% | [9] 95.3% | [10] 96.5%

CCCCN1c2nc3ccccc3cc2Sc2cc3ccccc3nc21
inactive: [1] 61.9% | [2] 85.1% | [3] 102% | [4] 22% | [5] 108% | [6] 107% | [7] 460% | [8] 116% | [9] 89.2% | [10] 103%

O=C1c2cccc(NCCN=Cc3ccccc3O)c2C(=O)c2c(NCCN=Cc3ccccc3O)cccc21
active: [4] -4.5% | [9] 3.44%
inactive: [1] 46.5% | [2] 39.8% | [3] 44.5% | [5] 22.5% | [6] 15.4% | [7] 27.6% | [8] 50.7% | [10] 15%

COc1ccc(-c2cnc(SCC(=O)Nc3ccc(-c4nc5ccccc5s4)cc3)n2-c2ccc(OC)cc2)cc1
inactive: [1] 102% | [2] 108% | [3] 104% | [4] 91.7% | [5] 108% | [6] 111% | [7] 103% | [8] 108% | [9] 94.2% | [10] 105%

O=C1Nc2ccc(Cl)cc2/C1=C/c1cccs1
inactive: [1] 108% | [2] 68.3% | [3] 87.9% | [4] 44.8% | [5] 120% | [6] 88.2% | [7] 79.5% | [8] 97.5% | [9] 102% | [10] 91%

Cn1ccnc1C(=O)/C=C/c1ccc(C(=O)Nc2nc3ccccc3[nH]2)cc1
inactive: [1] 85.4% | [2] 62.3% | [3] 51.7% | [4] 28.3% | [5] 66.5% | [6] 49.3% | [7] 18.6% | [8] 51.1% | [9] 15.4% | [10] 45.2%

COC(=O)c1c(NC(=O)CSc2nnnn2-c2ccc(OC)cc2)sc(C)c1C
inactive: [1] 18.8% | [2] 74.8% | [3] 81.6% | [4] 84.6% | [5] 152% | [6] 87.3% | [7] 102% | [8] 110% | [9] 83.8% | [10] 90.8%

COc1cccc(/C=N/Nc2nc3ccccc3s2)c1OC
inactive: [1] 81% | [2] 95.7% | [3] 102% | [4] 85.1% | [5] 64.8% | [6] 79.7% | [7] 78.8% | [8] 121% | [9] 77% | [10] 74.4%

Cc1ccc(S(=O)(=O)N2CCN(C(=O)CSc3nc4ccc(C)cc4[nH]3)CC2)cc1
active: [1] 5.46%
inactive: [2] 97% | [3] 107% | [4] 93.3% | [5] 129% | [6] 113% | [7] 116% | [8] 99.7% | [9] 94.6% | [10] 74.4%
